Assay [1] addresses Lysosomal acid glucosylceramidase (Homo sapiens) (UniProt P04062). The assay is described as follows: Glucocerebrosidase-p2 (AID 348; in the data active means potency below about 10 µM; further: potency means the concentration at half of the fitted maximal effect). The settings on record: purified GBA, blue fluorogenic substrate, 40 min. Summed up:
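Normal human glucocerebrosidase (0.2 nM) with blue fluorogenic substrate (80 uM final) in citrate/phosphate pH 5.9 with 10mM sodium taurocholate, 0.01% tween-20; 40 min RT, NaOH/glycine stop; fluorescence Ex 365/Em 440; AC50 from a titration from 0.6 nM upwards.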

Assay [2] can be described thus: AP1 Signaling Pathway (AID 357).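 Further: ME-180 reporter cells stimulated with EGF at its EC50 level; on the % scale 0 is the no-effect control and ±100 the full control effect.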 The settings on record: ME-180 AP-1-bla reporter, EGF-induced, beta-lactamase ratio, 5 h; at 7.69 µM (top of the series) unless noted. Summed up:
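Beta-lactamase reporter under AP-1 response element, ME-180 background. Stimulus: EC50 EGF. Compound exposure 5 h, 37 °C. Detection: CCF4, 2.5 h RT, 460/530 nm. Values: AC50 from titration.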

Assay [3] deals with Cytochrome P450 1A2 (Homo sapiens) (UniProt P05177). Nature of the assay: p450-cyp1a2 (AID 410; calls by dose curve;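 further: -100% = full effect of reference inhibitor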). The settings on record: recombinant CYP1A2, luciferin-ME demethylation, luminescence; series mostly up to 57 µM. Put shortly: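 O-Demethylation of luciferin 6' methyl ether by human CYP1A2 is monitored as luciferase luminescence. Substrate sits at Km (100uM); enzyme is 20nM. Values are scaled to 57 uM furafylline as maximal inhibition.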

The nature of assay [4]: Stat Signaling Pathway (AID 446).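 Further: ME-180 cervical cancer cells given 40 pM IL-6 alongside compound; SIE-controlled beta-lactamase reporter measured as 460/530 nm FRET emission ratio; on the % scale 0 is the no-effect control and ±100 the full control effect.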 The settings on record: ME-180 (cervical carcinoma) SIE beta-lactamase reporter, IL-6 stimulated, 5 h; at 7.69 µM (top of the series) unless noted. Summed up: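 Emission at 460 and 530 nm (excitation 405 nm) reports SIE-controlled beta-lactamase in ME-180 cells. Cells received compound with 40 pM IL-6 for 5 hrs at 37 C; data scaled between 300 pM IL-6 and 125 nM JAK-inhibitor controls.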

Assay [5] deals with Glucocorticoid receptor (Homo sapiens) (UniProt P04150). Nature of the assay: GR-EFC Redistribution (AID 451; calls by dose curve; further: potency means the concentration at half of the fitted maximal effect). The settings on record: CHO-K1 GR-EFC translocation, beta-gal luminescence, 2 h. Put shortly:
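CHO-K1 cells stably expressing nuclear-localized β-gal enzyme acceptor and GR fused C-terminally to the enzyme donor fragment; ligand-driven nuclear translocation restores β-gal by complementation. Compounds titrated up to 46 uM final, 2 h at 37 °C; luminescence read.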

Assay [6] deals with Mitogen-activated protein kinase 10 (Mus musculus) (UniProt Q61831). Nature of the assay: JNK3 AlphaScreen Assay (AID 530).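 Further: kinase came from lysate of stimulated human HepG2 cells; signal reports phosphorylation of biotinylated GST-cJun 1-79 at Ser73 with 10 µM ATP; on the % scale 0 is the no-effect control and ±100 the full control effect.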 The settings on record: JNK3 lysate, c-Jun phosphorylation; series mostly up to 57.1 µM. Put shortly:
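Phosphorylation of biotinylated GST-cJun(1-79) at Ser73 is measured by AlphaScreen proximity luminescence. Enzyme is JNK3 in HepG2 lysates activated with interleukin-1beta and tumor necrosis factor alpha; ATP is 10 uM final.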
For orientation: Alpha assays give light when donor and acceptor beads are brought close together.

The target in assay [7] is 3',5'-cyclic-AMP phosphodiesterase 4B (Homo sapiens) (UniProt Q07343). The assay is described as follows: qHTS Assay for Inhibitors of PDE-IV (AID 607; active means well fitted activation curve with a large enough effect in the main read-out, with a control signal flat, not every such curve was filed as active; further: % of control where 0% means no effect). The settings on record: HEK293 ACTOne CNG channel cells, membrane potential fluorescence; series mostly up to 22.9 µM. Summed up:
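The readout is membrane depolarisation from a cAMP-sensing CNG channel, detected with a potential dye at ex 535/em 590. Cells were HEK293-derived (endogenous PDE-IV) at 1000 cells/well, titrated up to 22.9 uM final.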
(Quantitative high-throughput screening tests each substance at several concentrations.)

For assay [8], the target named is Cytochrome P450 3A4 (Homo sapiens) (UniProt P08684). The assay is described as follows: qHTS Assay for Activators of Cytochrome P450 3A4 (AID 885; active means well fitted curve in the direction sought with a large enough effect; an effect the other way counts as inactive or inconclusive; further: nearly all actives have a fitted effect of over 65% in size). The settings on record: recombinant CYP3A4, Luciferin-PPXE luminescence, 60 min; series mostly up to 57.1 µM. Summed up: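 Activators are scored by enhanced luminescence from CYP3A4 conversion of luciferin-PPXE (25uM, equal to KM) to luciferin, after 60 min at RT with an NADPH-regenerating system.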

Assay [9] in a line: qHTS Assay for Lipid Storage Modulators (AID 1519; calls by dose curve). The settings on record: Drosophila S3 cells, BODIPY lipid droplet/cell ratio, laser cytometry, cells loaded with oleic acid; for activity change, negative = inhibition: at 57.5 µM (top of the series). Summed up: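 Cells seeded at 5,000 per well were treated with compounds over a concentration series and loaded with oleic acid (400 uM, as added). Lipid droplet fluorescence (488 nm excitation, 500-530 nm channel) was read by laser-scanning cytometry and normalized to 20 uM Triacsin C.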

Assay [10] can be described thus: Primary qHTS for small molecule stabilizers of the endoplasmic reticulum resident proteome: Secreted ER Calcium Modulated Protein (SERCaMP) assay (AID 1508630; active means well fitted curve in the direction sought with a large enough effect; an effect the other way counts as inactive or inconclusive; further: on the % scale 0 is the no-effect control and ±100 the full control effect). The settings on record: SH-SY5Y GLuc-SERCaMP (Gaussia luciferase released on ER calcium loss) secretion, thapsigargin, luminescence; series mostly up to 38.4 µM. Put shortly: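 The SH-SY5Y reporter protocol was run at 3 concentrations up to 38.3 uM (primary) or 11 concentrations (follow-up): 16 h compound, 100 nM thapsigargin for 4 h, then extracellular luciferase luminescence.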

Assay [11] deals with Cytochrome P450 2C9 (Homo sapiens) (UniProt P11712). The assay is described as follows: qHTS Assay for Inhibitors and Substrates of Cytochrome P450 2C9 (AID 883; active means well fitted curve in the direction sought with a large enough effect; an effect the other way counts as inactive or inconclusive; further: potency means the concentration at half of the fitted maximal effect; nearly all actives have a fitted effect of over 60% in size). The settings on record: recombinant CYP2C9, luciferin-H luminescence, 60 min; series mostly up to 57.1 µM. Summed up:
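A luminogenic readout tracked human CYP2C9 (10nM) converting deoxyluciferin (100uM, at KM) in 25mM KPO4 during 60 min at 37C with regenerated NADPH. Values normalized to 57uM sulphaphenazole as complete inhibition.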

Assay [12] concerns the target Cytochrome P450 2C19 (Homo sapiens) (UniProt P33261). Nature of the assay: qHTS Assay for Inhibitors and Substrates of Cytochrome P450 2C19 (AID 899; active means well fitted curve in the direction sought with a large enough effect; an effect the other way counts as inactive or inconclusive; further: potency means the concentration at half of the fitted maximal effect; nearly all actives have a fitted effect of over 60% in size). The settings on record: recombinant CYP2C19, luciferin-H EGE luminescence; series mostly up to 57.1 µM. Summed up: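 NADPH-dependent conversion of Luciferin-H EGE (10uM, at KM) by 5nM enzyme in 50mM KPO4, 60 min at 37C following 10 min compound preincubation. Stopped with luciferin detection buffer; luminescence read after 20 min.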

The target of assay [13] is Cytochrome P450 3A4 (Homo sapiens) (UniProt P08684). The assay is described as follows: qHTS Assay for Inhibitors and Substrates of Cytochrome P450 3A4 (AID 884; active means well fitted curve in the direction sought with a large enough effect; an effect the other way counts as inactive or inconclusive; further: nearly all actives have a fitted effect of over 50% in size; further: potency means the concentration at half of the fitted maximal effect). The settings on record: recombinant CYP3A4, Luciferin-PPXE luminescence; series mostly up to 57.1 µM. Put shortly: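 Luminescent readout of luciferin produced by CYP3A4 (20 nM) dealkylation of Luciferin-PPXE, 25 uM (its KM). NADPH-driven reaction ran 60 min at RT after 10 min compound preincubation; data scaled to 57 uM ketoconazole as 100% inhibition.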

Where [14] appears, read: measured here: cell count channel max response.
Setting [15] is: measured here: lipid channel max response.

Each structure is given as a SMILES string. Records with an inconclusive call do not appear. Active and inactive are the calls of the source. Unless noted, the call rests on the fitted dose curve; in most records, active means well fitted curve in either direction with a large enough effect (not every such curve was filed as active); inconclusive means small, poorly fitted or top-dose-only effect, or another doubt; inactive means flat fitted curve, though single readings scatter.

Here are results for seven compounds from PubChem BioAssay (NCATS).

3',5'-cyclic-AMP phosphodiesterase 4B (Homo sapiens), sequence (Q07343 whole entry, looked up): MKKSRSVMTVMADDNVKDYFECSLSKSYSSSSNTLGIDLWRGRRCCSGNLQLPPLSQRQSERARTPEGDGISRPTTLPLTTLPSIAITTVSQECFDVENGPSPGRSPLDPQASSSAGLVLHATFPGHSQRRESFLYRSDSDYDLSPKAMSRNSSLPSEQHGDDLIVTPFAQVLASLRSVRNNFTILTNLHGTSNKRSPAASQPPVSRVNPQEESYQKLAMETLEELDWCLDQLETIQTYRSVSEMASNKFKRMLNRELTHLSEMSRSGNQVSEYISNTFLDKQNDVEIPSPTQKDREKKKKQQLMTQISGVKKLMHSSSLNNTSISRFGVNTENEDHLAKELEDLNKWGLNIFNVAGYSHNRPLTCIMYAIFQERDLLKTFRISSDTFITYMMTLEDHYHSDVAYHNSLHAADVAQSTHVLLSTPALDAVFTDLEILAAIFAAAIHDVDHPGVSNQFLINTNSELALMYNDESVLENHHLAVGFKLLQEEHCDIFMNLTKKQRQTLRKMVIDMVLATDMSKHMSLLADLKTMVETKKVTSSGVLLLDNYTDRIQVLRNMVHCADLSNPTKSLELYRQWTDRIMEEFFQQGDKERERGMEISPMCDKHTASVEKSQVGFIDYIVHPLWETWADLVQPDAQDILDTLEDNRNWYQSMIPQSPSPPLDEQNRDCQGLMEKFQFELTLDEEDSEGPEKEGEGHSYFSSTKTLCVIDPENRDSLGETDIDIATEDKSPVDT
Cytochrome P450 3A4 (Homo sapiens), sequence (P08684 whole entry, looked up): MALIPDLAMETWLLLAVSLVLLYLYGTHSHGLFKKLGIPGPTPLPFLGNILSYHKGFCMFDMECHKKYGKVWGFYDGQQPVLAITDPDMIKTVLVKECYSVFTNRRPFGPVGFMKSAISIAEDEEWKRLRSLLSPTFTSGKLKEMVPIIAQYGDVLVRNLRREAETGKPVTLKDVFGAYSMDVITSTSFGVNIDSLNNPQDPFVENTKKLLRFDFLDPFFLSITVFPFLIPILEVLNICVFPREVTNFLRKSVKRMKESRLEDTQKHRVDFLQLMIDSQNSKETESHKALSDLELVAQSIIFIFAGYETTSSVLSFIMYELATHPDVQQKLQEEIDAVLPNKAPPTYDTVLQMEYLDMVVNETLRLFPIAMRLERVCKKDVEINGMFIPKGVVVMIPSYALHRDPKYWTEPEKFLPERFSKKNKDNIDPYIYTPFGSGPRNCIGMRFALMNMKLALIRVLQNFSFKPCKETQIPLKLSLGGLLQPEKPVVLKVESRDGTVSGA
Lysosomal acid glucosylceramidase (Homo sapiens), sequence (P04062 whole entry, looked up): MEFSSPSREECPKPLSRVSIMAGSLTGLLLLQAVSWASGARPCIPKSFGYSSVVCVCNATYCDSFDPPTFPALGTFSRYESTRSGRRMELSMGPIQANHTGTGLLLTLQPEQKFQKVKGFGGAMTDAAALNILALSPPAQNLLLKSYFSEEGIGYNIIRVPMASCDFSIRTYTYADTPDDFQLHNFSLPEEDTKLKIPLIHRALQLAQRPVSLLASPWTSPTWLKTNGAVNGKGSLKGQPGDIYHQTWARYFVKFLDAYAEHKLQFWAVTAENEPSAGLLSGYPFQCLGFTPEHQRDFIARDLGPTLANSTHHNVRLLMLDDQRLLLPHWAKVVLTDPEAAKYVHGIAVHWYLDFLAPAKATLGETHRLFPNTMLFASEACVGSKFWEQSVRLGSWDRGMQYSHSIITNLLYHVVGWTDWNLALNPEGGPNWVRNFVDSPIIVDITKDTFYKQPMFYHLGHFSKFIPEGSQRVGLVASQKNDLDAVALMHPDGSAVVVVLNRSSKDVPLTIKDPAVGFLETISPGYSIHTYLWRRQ
Glucocorticoid receptor (Homo sapiens), sequence (P04150 whole entry, looked up, the tested form may be a part): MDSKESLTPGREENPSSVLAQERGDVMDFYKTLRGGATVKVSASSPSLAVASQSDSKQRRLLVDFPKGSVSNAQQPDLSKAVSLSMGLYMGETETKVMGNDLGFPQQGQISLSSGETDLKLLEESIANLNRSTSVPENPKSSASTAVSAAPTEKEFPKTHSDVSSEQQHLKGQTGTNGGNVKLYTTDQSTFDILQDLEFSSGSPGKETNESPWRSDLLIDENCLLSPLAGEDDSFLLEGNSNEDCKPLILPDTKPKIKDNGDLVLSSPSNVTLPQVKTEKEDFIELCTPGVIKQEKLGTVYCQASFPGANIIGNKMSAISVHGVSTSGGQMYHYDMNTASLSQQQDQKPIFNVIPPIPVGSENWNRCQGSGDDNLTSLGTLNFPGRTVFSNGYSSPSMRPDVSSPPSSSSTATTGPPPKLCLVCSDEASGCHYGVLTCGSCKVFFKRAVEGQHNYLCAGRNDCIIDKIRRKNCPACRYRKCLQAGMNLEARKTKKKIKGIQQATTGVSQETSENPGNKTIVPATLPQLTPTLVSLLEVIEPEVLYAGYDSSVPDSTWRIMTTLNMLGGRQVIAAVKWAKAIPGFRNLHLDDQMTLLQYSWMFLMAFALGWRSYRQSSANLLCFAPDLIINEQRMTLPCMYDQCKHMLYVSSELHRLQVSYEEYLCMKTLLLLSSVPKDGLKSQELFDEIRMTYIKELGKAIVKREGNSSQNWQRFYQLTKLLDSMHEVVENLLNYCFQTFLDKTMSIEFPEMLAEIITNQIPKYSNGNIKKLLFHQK
Cytochrome P450 1A2 (Homo sapiens), sequence (P05177 whole entry, looked up): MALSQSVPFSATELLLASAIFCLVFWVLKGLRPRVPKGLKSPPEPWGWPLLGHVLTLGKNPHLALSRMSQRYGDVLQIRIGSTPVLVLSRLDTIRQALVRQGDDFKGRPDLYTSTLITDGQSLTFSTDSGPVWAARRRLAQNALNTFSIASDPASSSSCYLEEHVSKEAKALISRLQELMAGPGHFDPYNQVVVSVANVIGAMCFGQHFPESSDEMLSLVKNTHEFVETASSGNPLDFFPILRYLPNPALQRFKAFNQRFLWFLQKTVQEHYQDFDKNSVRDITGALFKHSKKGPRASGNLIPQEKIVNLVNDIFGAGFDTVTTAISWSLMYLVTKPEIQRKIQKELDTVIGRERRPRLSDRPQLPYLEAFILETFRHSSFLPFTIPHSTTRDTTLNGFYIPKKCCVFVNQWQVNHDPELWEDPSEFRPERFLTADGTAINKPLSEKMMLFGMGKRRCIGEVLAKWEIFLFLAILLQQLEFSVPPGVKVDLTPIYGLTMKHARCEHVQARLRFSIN
Cytochrome P450 2C19 (Homo sapiens), sequence (P33261 whole entry, looked up): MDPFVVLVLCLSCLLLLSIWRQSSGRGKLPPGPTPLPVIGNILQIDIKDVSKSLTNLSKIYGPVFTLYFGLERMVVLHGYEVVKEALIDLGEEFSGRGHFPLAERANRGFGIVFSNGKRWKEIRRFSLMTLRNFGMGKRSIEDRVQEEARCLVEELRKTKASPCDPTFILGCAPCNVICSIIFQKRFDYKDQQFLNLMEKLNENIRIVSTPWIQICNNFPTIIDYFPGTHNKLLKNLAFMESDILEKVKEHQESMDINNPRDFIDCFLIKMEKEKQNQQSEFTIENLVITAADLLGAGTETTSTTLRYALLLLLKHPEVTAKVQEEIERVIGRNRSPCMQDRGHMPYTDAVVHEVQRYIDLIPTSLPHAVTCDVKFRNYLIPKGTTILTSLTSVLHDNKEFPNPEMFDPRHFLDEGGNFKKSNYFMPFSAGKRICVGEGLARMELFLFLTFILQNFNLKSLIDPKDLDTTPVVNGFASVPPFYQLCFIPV
Cytochrome P450 2C9 (Homo sapiens), sequence (P11712 whole entry, looked up): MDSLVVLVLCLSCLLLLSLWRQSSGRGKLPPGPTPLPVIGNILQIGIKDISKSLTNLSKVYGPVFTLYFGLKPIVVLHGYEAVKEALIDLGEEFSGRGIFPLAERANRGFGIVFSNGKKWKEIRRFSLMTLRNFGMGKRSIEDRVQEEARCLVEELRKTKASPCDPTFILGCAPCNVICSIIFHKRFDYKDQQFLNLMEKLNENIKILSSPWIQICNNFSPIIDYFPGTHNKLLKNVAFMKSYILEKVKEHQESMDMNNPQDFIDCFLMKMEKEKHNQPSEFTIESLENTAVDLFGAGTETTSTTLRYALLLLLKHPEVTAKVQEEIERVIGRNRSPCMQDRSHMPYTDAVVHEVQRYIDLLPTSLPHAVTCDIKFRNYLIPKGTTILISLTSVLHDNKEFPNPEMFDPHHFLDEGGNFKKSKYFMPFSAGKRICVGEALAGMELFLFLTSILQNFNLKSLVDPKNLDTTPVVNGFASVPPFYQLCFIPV

Consider `O=C(c1csnn1)N1CCC2(CC1)CCN(c1ccncc1)CC2`, for which the values for the Potency in assay [1] and in [5] were > 11.4 µM (inactive) and > 46 µM (inactive), respectively. In addition, the activity change, negative = inhibition was 0.494% (inactive) in [2] and 1.35% (inactive) in assay [9]. The Potency result in [3], in assay [6], in assay [7] and in assay [8] was “inactive” each time. Also, the activity, negative = inhibition in [4] is 0.543% (inactive). Besides, the max response in assay [9] (setting [14]) came to 6.68%; in assay [9] (setting [15]) it was 10%. For the same compound, the result in assay [10] was inactive.

As for `Cn1cccc1C(=O)N1CCC2(CC1)CN(c1ccncc1)C2`, the Potency in assay [1] was > 11.4 µM (inactive); in assay [5], > 46 µM (inactive); in [11] it was 5.01 µM (active); in [12] it was 1.26 µM (active). For the same compound, the values for the activity change, negative = inhibition in [2] and in assay [9] were -6.05% (inactive) and 2.57% (inactive), respectively. For the same compound, the Potency result in assay [3], in assay [6] and in assay [7] was “inactive” in each case. The activity, negative = inhibition in assay [4] is -3.69% (inactive). For the same compound, the max response stood at 0.464% in assay [9] (setting [14]) and 4.51% in assay [9] (setting [15]). Besides, the outcome in assay [10] was inactive.

`COC(=O)N1CCC2(CC1)CN(c1ccccc1)C2`: the results for the Potency in assay [1], in assay [5] and in [12] were > 11.4 µM (inactive), > 46 µM (inactive) and 6.31 µM (active), respectively. Moreover, the results for the activity change, negative = inhibition in assay [2] and in assay [9] were -2.49% (inactive) and -0.409% (inactive), respectively. The Potency result in assay [3], in assay [6], in [7] and in assay [13] was “inactive” throughout. The activity, negative = inhibition in [4] is 8.16% (inactive). The values for the max response in assay [9] (setting [14]) and in assay [9] (setting [15]) were 4.45% and 2.93%, respectively. The outcome in assay [10] was inactive.

For `CN1CCCC2(CCN(C(=O)c3cc(C(F)(F)F)cc(C(F)(F)F)c3)CC2)C1`, the Potency in [1] is > 11.4 µM (inactive); in assay [5], > 46 µM (inactive). In addition, the activity change, negative = inhibition in [2] is 5.94% (inactive); in assay [9], 3.25% (inactive). Besides, the Potency entry in assay [3], in [6], in assay [7] and in [8] was “inactive” each time. Moreover, the activity, negative = inhibition in assay [4] was 4.14% (inactive). The max response came out at 17.7% in assay [9] (setting [14]) and 23.1% in assay [9] (setting [15]). Moreover, the outcome in assay [10] was inactive.

As for `c1ccc(C(c2ccccc2)N2CC[C@@]3(CCCNC3)C2)cc1`, the Potency is > 11.4 µM (inactive) in assay [1], > 46 µM (inactive) in assay [5] and 7.94 µM (active) in assay [13]. Besides, the activity change, negative = inhibition is 0.329% (inactive) in assay [2] and -9.5% (inactive) in [9]. Besides, the Potency result in assay [3], in assay [6], in assay [7] and in assay [8] was “inactive” throughout. Further, in assay [4], the activity, negative = inhibition is 8.51% (inactive). Also, the max response in [9] (setting [14]) was 4.5%; in [9] (setting [15]), -6.03%. The result in [10] was inactive.

As for `COc1ccc(C(=O)N2CCC3(CCCN(CC(C)C)C3)CC2)cc1`, the Potency in assay [1] is > 11.4 µM (inactive); in [5], > 46 µM (inactive). Moreover, the activity change, negative = inhibition in assay [2] is -7.24% (inactive); in assay [9], 2.63% (inactive). Also, the Potency entry in assay [3], in assay [6], in assay [7] and in [8] was “inactive” in each case. In addition, in [4], the activity, negative = inhibition is -5.73% (inactive). In addition, the max response in assay [9] (setting [14]) is 21.1%; in assay [9] (setting [15]) it was 26.9%. In addition, the result in assay [10] was inactive.

For the compound `Cc1noc(C)c1C(=O)N1CCC2(CCCN(c3ccncc3)C2)CC1`, the Potency is > 11.4 µM (inactive) in [1] and > 46 µM (inactive) in [5]. Further, the activity change, negative = inhibition in [2] is 6.75% (inactive); in [9], 5.44% (inactive). Also, the Potency result in assay [3], in [6], in [7] and in [8] was “inactive” each time. Also, in assay [4], the activity, negative = inhibition was 8.27% (inactive). For the same compound, the max response in assay [9] (setting [14]) turned out to be 15.3%; in [9] (setting [15]) it was 23.4%. Also, in [10], the result was inactive.
